Here are results for six molecules from PubChem BioAssay (NCATS).

In assay [1] the target is ATP-dependent 6-phosphofructokinase (Trypanosoma brucei brucei) (UniProt O15648). Kind of assay: qHTS Assay to Find Inhibitors of T. brucei phosphofructokinase: hit validation (AID 492961). Put shortly:
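Luminescence from ADP-Glo reports ADP generated as T. brucei PFK (1.25 nM) phosphorylates 0.5 mM fructose-6-phosphate using 0.1 mM ATP. Reactions ran 45 min at room temperature, pH 8.0.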
In general terms: Quantitative high-throughput screening tests each substance at several concentrations.

For assay [2], the target named is Luciferin 4-monooxygenase (Photinus pyralis) (UniProt P08659). Kind of assay: Biochemical firefly luciferase enzyme assay for NPC (AID 624030).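 Note: purified P. pyralis luciferase at 10 nM with luciferin and ATP substrate; nearly all actives have a fitted effect of over 70% in size.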 Put shortly: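 Purified P. pyralis luciferase at 10 nM in 50 mM Tris Acetate (final), luminescence read within 5 minutes of enzyme addition to compounds. Activity normalised to PTC124 versus DMSO; concentration-response curves classed by r2, magnitude and activity.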
Chain of Luciferin 4-monooxygenase (Photinus pyralis) (P08659 whole entry, looked up): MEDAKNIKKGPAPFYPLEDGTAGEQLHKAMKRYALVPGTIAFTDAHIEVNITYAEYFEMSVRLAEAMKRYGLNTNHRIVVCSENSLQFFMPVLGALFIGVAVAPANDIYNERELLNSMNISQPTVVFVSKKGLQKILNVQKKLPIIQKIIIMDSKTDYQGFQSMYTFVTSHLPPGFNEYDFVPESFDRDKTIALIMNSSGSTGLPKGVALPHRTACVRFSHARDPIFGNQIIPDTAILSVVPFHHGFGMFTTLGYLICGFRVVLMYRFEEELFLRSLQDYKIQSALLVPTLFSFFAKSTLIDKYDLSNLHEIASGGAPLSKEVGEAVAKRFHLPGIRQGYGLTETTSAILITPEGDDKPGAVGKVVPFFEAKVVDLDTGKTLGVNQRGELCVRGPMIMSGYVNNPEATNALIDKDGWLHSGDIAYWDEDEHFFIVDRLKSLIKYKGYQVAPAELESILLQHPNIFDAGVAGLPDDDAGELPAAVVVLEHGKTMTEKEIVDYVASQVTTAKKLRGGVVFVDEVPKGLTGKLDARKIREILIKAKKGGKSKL

Assay [3] in a line: S16 Schwann cell viability assay (CellTiter-Glo assay) (AID 624031). Note: nearly all actives have a fitted effect of over 70% in size. In short, it runs like this:
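Native S16 rat Schwann cells, 500-750 cells/well in DMEM with 10% FBS, dosed with compound after overnight culture and incubated 24h at 37 degree Celsius/5% CO2. Viability by CellTiter-Glo luminescence; % activity normalized to no-cell wells and DMSO-treated cells.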
On the technique in general: ATP-based viability assays read luminescence as a measure of living cells.

The nature of assay [4]: S16 Schwann cell PMP22 intronic element beta-lactamase assay (AID 624044; calls by dose curve; note: nearly all actives have a fitted effect of over 15% in size). Conditions: S16 rat Schwann cells, PMP22 element beta-lactamase FRET, 24 h; ratio activity, negative = inhibition: at 38.3 µM (top of the series). Put shortly:
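Beta-lactamase reporter under a PMP22 intronic regulatory element in stable S16 rat Schwann cells; 24 h compound exposure. 460 nm blue signal normalized between DMSO (0%) and potassium clavulanate, with 535 nm FRET tracking viability; curves classed by r2 and response.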

Another assay concerns 7G8. Kind of assay: qHTS profiling for inhibitors of Plasmodium falciparum proliferation (AID 504749). Note: nearly all actives have a fitted effect of over 60% in size. Note: potency is the fitted concentration of half-maximal effect. Conditions: P. falciparum in erythrocytes, SYBR Green DNA, 72 h; series mostly up to 28.7 µM. Put shortly: (§1)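 Each compound contacts P. falciparum-infected red blood cells for 72 h at 37 C; lysis buffer (Tris, EDTA, saponin, Triton X, SYBR Green I) is added and fluorescence measured next morning; values normalized to controls.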

The next assay concerns AS120. Described as above. The settings on record: P. falciparum in erythrocytes, SYBR Green DNA, 72 h; series mostly up to 28.7 µM. Put shortly:
as §1

Another assay concerns CP192. The assay is described as above. Conditions: P. falciparum in erythrocytes, SYBR Green DNA, 72 h; series mostly up to 28.7 µM. Put shortly:
as §1

The next assay has as its system CP201. The description is as above. Conditions: P. falciparum in erythrocytes, SYBR Green DNA, 72 h; series mostly up to 28.7 µM. Put shortly:
as §1

The next assay deals with CP203. Described as above. The settings on record: P. falciparum in erythrocytes, SYBR Green DNA, 72 h; series mostly up to 28.7 µM. In short, it runs like this:
as §1

The next assay relates to CP211. The description is as above. Conditions: P. falciparum in erythrocytes, SYBR Green DNA, 72 h; series mostly up to 28.7 µM. In short, it runs like this: as §1
Another assay has as its system CP215. Described as above. The settings on record: P. falciparum in erythrocytes, SYBR Green DNA, 72 h; series mostly up to 28.7 µM. In short, it runs like this: as §1
The subject of a further assay is CP237. Described as above. The settings on record: P. falciparum in erythrocytes, SYBR Green DNA, 72 h; series mostly up to 28.7 µM. In short, it runs like this:
as §1

A further assay has as its system CP262. Described as above. The settings on record: P. falciparum in erythrocytes, SYBR Green DNA, 72 h; series mostly up to 28.7 µM. In short, it runs like this:
as §1

The next assay has as its system CP266. The description is as above. Conditions: P. falciparum in erythrocytes, SYBR Green DNA, 72 h; series mostly up to 28.7 µM. In short, it runs like this: as §1
The test system of the next assay is CP268. The assay is described as above. Conditions: P. falciparum in erythrocytes, SYBR Green DNA, 72 h; series mostly up to 28.7 µM. Put shortly: as §1
Another assay deals with CP269. The description is as above. The settings on record: P. falciparum in erythrocytes, SYBR Green DNA, 72 h; series mostly up to 28.7 µM. In short, it runs like this:
as §1

The subject of a further assay is CP286. Described as above. The settings on record: P. falciparum in erythrocytes, SYBR Green DNA, 72 h; series mostly up to 28.7 µM. In short, it runs like this:
as §1

A further assay relates to CP305. The assay is described as above. Conditions: P. falciparum in erythrocytes, SYBR Green DNA, 72 h; series mostly up to 28.7 µM. In short, it runs like this:
as §1

Another assay deals with CP315. The assay is described as above. The settings on record: P. falciparum in erythrocytes, SYBR Green DNA, 72 h; series mostly up to 28.7 µM. Put shortly: as §1
A further assay deals with CP325. The assay is described as above. The settings on record: P. falciparum in erythrocytes, SYBR Green DNA, 72 h; series mostly up to 28.7 µM. Put shortly:
as §1

The test system of a further assay is CP329. The assay is described as above. Conditions: P. falciparum in erythrocytes, SYBR Green DNA, 72 h; series mostly up to 28.7 µM. Put shortly: as §1
The next assay deals with DIV14. Described as above. The settings on record: P. falciparum in erythrocytes, SYBR Green DNA, 72 h; series mostly up to 28.7 µM. In short, it runs like this:
as §1

In another assay the test system is DIV17. Described as above. The settings on record: P. falciparum in erythrocytes, SYBR Green DNA, 72 h; series mostly up to 28.7 µM. In short, it runs like this: as §1
In another assay the test system is DIV30. The description is as above. Conditions: P. falciparum in erythrocytes, SYBR Green DNA, 72 h; series mostly up to 28.7 µM. Put shortly: as §1
A further assay relates to ECU. The assay is described as above. The settings on record: P. falciparum in erythrocytes, SYBR Green DNA, 72 h; series mostly up to 28.7 µM. In short, it runs like this: as §1
In another assay the test system is FAB9. The assay is described as above. Conditions: P. falciparum in erythrocytes, SYBR Green DNA, 72 h; series mostly up to 28.7 µM. In short, it runs like this: as §1
A further assay deals with ICS. Described as above. Conditions: P. falciparum in erythrocytes, SYBR Green DNA, 72 h; series mostly up to 28.7 µM. Put shortly: as §1
A further assay concerns N140. The description is as above. The settings on record: P. falciparum in erythrocytes, SYBR Green DNA, 72 h; series mostly up to 28.7 µM. Put shortly:
as §1

In a further assay the test system is PC26. The description is as above. The settings on record: P. falciparum in erythrocytes, SYBR Green DNA, 72 h; series mostly up to 28.7 µM. In short, it runs like this: as §1
The subject of the next assay is PC49. Described as above. Conditions: P. falciparum in erythrocytes, SYBR Green DNA, 72 h; series mostly up to 28.7 µM. Put shortly: as §1
Another assay relates to SC27B. The assay is described as above. Conditions: P. falciparum in erythrocytes, SYBR Green DNA, 72 h; series mostly up to 28.7 µM. In short, it runs like this:
as §1

The subject of another assay is TAB165. Described as above. The settings on record: P. falciparum in erythrocytes, SYBR Green DNA, 72 h; series mostly up to 28.7 µM. Put shortly: as §1
A further assay concerns W2. The assay is described as above. Conditions: P. falciparum in erythrocytes, SYBR Green DNA, 72 h; series mostly up to 28.7 µM. Put shortly: as §1
Assay [5] in a line: qHTS for Inhibitors of Plasmodium falciparum (DD2) proliferation (AID 504314). In short, it runs like this:
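SYBR Green DNA-fluorescence growth assay: infected RBCs at 0.3% parasitemia, 2.5% hematocrit, 72 h compound exposure, 37C, 5% CO2; overnight lysis with dye at RT; normalized to 0.29 uM artemisinin and vehicle.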

A short description of assay [6]: qHTS for Inhibitors of Plasmodium falciparum (GB4) proliferation (AID 504315). Note: nearly all actives have a fitted effect of over 50% in size. In short, it runs like this:
(§2)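 Parasite growth measured as SYBR Green DNA fluorescence (ex 485, em 535 nm) after overnight lysis following 72 h culture at 37 °C, 0.3% parasitemia, 2.5% hematocrit. Values normalized against DMSO and 0.29 uM artemisinin controls, with plate-stack correction.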

Assay [7] in a line: qHTS for Inhibitors of Plasmodium falciparum (7G8) proliferation (AID 504316). Note: nearly all actives have a fitted effect of over 65% in size. Note: potency is the fitted concentration of half-maximal effect. Put shortly:
as §2

Assay [8] is described as follows: qHTS for Inhibitors of Plasmodium falciparum (HB3) proliferation (AID 504318). Note: nearly all actives have a fitted effect of over 60% in size. In short, it runs like this:
as §2

Assay [9] is described as follows: qHTS for Inhibitors of Plasmodium falciparum (CP250) proliferation (AID 504320). Put shortly: as §2

Inconclusive results are not listed. A number with no mark means an inactive call. Calls of active or inactive are those of the source. Unless noted, calls come from the whole dose curve; as a rule, active = well fitted curve in the direction sought with a large enough effect; inconclusive = small, poorly fitted or top-dose-only effect, or another doubt; inactive = no such curve, though single readings can be large; an effect the other way counts as inactive or inconclusive.

Chain of ATP-dependent 6-phosphofructokinase (Trypanosoma brucei brucei) (O15648 whole entry, looked up): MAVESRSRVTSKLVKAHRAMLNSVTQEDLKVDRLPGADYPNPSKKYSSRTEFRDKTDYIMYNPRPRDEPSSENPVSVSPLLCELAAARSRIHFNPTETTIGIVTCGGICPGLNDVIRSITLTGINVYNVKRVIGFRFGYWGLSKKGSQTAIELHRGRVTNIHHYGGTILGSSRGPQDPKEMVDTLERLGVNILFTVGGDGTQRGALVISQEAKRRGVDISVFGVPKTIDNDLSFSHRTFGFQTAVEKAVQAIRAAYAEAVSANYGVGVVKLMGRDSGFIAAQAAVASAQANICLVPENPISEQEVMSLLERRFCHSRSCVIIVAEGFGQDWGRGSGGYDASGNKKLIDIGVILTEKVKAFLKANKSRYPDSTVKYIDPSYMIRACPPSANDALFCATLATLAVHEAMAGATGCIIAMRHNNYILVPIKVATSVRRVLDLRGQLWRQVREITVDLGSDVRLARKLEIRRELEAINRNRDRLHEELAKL

For `C=C1CC[C@H](O)C/C1=C/C=C1\CCC[C@]2(C)[C@@H]([C@H](C)CC[C@@H](O)C(C)(C)O)CC[C@@H]12`, the Potency entry (in assay [1]; in assay [2]; in assay [3]; in [4]; in the assay on CP192; in the assay on CP201) was “inactive” each time. Besides, the Potency entry in the assay with CP203, in the assay with CP211, with CP215, in the assay with CP262, with CP266 and with CP268 was “inactive” in each case. Moreover, the Potency entry with CP269, in the assay on CP286, with CP305, in the assay on CP315, in the assay with CP325 and in the assay with CP329 was “inactive” in each case. Besides, the Potency result in the assay with FAB9 and in the assay with PC49 was “inactive” in each case. Also, the Potency was 8.91 µM (active) in the assay on 7G8; 10 µM (active) in the assay on AS120; 10 µM (active) with CP237; 13.5 µM (active) in the assay with DIV14; 13.5 µM (active) in the assay with DIV17; 13.5 µM (active) with DIV30. The Potency in the assay with ECU is 10 µM (active); in the assay with ICS, 10 µM (active); in the assay on N140 it was 8.91 µM (active); in the assay with PC26, 15.1 µM (active); in the assay on SC27B, 11.2 µM (active); with TAB165 it was 14.1 µM (active). Also, in the assay on W2, the Potency is 12 µM (active).
As for `COC(=O)CCC(=O)OC1(C)C(=O)C=C2C=C(C3CC3)N(CC(C)C)C=C2C1=O` (configuration not stated), the Potency entry in [5], in assay [6], in [8] and in [9] was “inactive” in each case. The Potency in [7] was 1.51 µM (active).
Consider `CCCCc1nc2c(c3c1C[C@H](C)OC3)CN(C(=O)Nc1ccc(OC)cc1)CC2`, for which the Potency entry in assay [5], in [6], in [7], in assay [8] and in assay [9] was “inactive” throughout.
Regarding `COC/C=C/C1=CC2=CC(=O)C(C)(OC(=O)c3cnc4ccccc4n3)C(=O)C2=CN1CCCOC(C)C` (configuration not stated), the Potency result in assay [5], in assay [6], in assay [7] and in assay [8] was “inactive” throughout.
Take `CCOC(=O)CN1C(=O)N[C@@H](c2cccs2)C(C(=O)OC)=C1C`: the Potency result in assay [5], in assay [6], in assay [7], in assay [8] and in assay [9] was “inactive” each time.
Regarding `CC#CCN1c2ccccc2[C@]23C[C@@H](C(=O)OC)N(C(=O)COCc4ccccc4)C2=NC(C(=O)OC)=C(C(=O)OC)[C@H]13`, the Potency entry in assay [5], in assay [6], in assay [7], in [8] and in [9] was “inactive” each time.
